# Measured values as given in PubChem BioAssay.
# “And” between values parts separate entries of the source, which are not always exact repeats. Equal values may be shown once. Results filed as inconclusive are left out. The source made the active and inactive calls. Unless noted, the rule behind the calls is not given here. Peptide text beside a SMILES is read from it.
# Tests used:
# [1] = yeast TOR pathway RPL19A-GFP modulators, primary screen, cell-based, S. cerevisiae, multiplex flow cytometry (AID 1862; in the data active = percent of DMSO control GFP below about 86%;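 note: lower values mimic rapamycin by blocking the RPL19A rise seen in DMSO cells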); details: S. cerevisiae RPL19A-GFP strain, flow cytometry fluorescence, 3 h; at 10 µM; stronger effect = lower value
# [2] = modulators of CIT2-GFP expression in yeast, primary screen, S. cerevisiae, GFP fusion, multiplex flow cytometry (AID 1870;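 active = percent response above a set limit, the screen-wide mean plus 3 SD, cut at about 130% in these data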;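 note: barcoded CIT2-GFP strain pooled with four other GFP strains with rapamycin as positive control; median GFP fluorescence per well over plate mean of DMSO wells so 100% = DMSO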); details: 3 h, at 10 µM, stronger effect = higher value
# [3] = modulators of LAP4-GFP expression in yeast, primary screen, S. cerevisiae, multiplex flow cytometry (AID 1873;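 active = GFP signal, as percent of the solvent control, above the screen mean plus 3 SD, about 149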); details: 3 h, at 10 µM, stronger effect = higher value
# [4] = inhibitors of CD8+ T cell-vesicle binding, pilot screen, LFA-1/ICAM-1 modulator project, MLPCN validation set, flow cytometry (AID 2523;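 active = response below a set limit, under 55% cells CD8-positive and vesicle-bound, and CD8 cells' 90th-percentile brightness under 279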;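 for vesicle binding response: mean PE anti-B7-1 fluorescence of CD8+ cells relative to row control; 100% = QL9-loaded vesicles with DMSO vehicle in the same plate row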); details: 2C mouse CD8+ T cells, at 7 µM, stronger effect = lower value; double positive events: measured here: CD8+/vesicle+ event percentage
# [5] = target: Integrin beta-1 (Homo sapiens) + Integrin alpha-4 (Homo sapiens) (UniProt P13612+P05556); assay: inhibition of HUTS-21 binding to VLA-4, pilot screen, VLA-4 allosteric modulator project, U937 cells, HUTS-21 mAb, flow cytometry, validation set (AID 2674;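 active = inhibition above 50%, about 3 SD of the validation set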;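 note: antibody binding induced by the VLA-4 ligand LDV present at three times its Kd; 0% = LDV ligand with antibody and no compound and 100% = antibody without LDV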); details: HUTS-21 LIBS mAb binding, at 6.7 µM, stronger effect = higher value
# [6] = superoxide lowering in aged yeast cells, pilot screen, validation compound set (AID 2706;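 active = superoxide response below 65% of plate, a cut near 3 SD across the whole screen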;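 note: yeast exposed to compound for one week at 30 degrees C before staining; 100% = mean of all compound wells on the same plate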); details: S. cerevisiae aging, superoxide DHE fluorescence; at 10 µM; stronger effect = lower value
# [7] = target: Beta-adrenergic receptor kinase 1 (Homo sapiens) (UniProt P25098); assay: GRK2 binders displacing RNA aptamer, biochemical, validation, human GRK2, bead flow cytometry (AID 488806;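 active = aptamer binding inhibition above 30%, about 3 SD of noise from non-fluorescent compounds; inactive = inhibition at or below 30%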); details: bead-bound GRK2, FAM-aptamer displacement, at 10 µM, stronger effect = higher value
# Sequence of Beta-adrenergic receptor kinase 1 (Homo sapiens) (P25098 whole entry, looked up): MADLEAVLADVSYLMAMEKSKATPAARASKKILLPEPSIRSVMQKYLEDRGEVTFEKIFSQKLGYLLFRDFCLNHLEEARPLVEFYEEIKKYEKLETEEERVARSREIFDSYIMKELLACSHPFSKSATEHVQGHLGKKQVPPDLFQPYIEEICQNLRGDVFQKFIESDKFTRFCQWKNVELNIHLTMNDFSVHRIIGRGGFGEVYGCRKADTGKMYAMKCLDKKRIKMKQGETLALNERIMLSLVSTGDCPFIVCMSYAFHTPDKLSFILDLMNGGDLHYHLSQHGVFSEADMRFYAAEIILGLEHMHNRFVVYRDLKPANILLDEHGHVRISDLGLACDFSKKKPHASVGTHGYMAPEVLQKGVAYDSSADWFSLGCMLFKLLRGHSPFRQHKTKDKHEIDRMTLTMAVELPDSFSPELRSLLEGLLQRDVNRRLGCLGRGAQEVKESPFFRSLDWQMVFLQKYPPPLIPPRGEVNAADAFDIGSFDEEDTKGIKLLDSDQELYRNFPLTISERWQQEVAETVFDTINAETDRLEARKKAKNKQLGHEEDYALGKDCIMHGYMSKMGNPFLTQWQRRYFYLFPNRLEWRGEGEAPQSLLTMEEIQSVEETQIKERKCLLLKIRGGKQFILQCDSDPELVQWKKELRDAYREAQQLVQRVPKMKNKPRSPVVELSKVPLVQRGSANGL
# [8] = target: Beta-2 adrenergic receptor (Homo sapiens) (UniProt P07550); assay: beta2AR agonists driving receptor internalization, pilot screen, cell-based, FAP fluorogen, flow cytometry, validation set (AID 504459;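 active = percent response above 42, roughly 3 SD of non-fluorescent test compounds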;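 note: agonist-driven loss of surface beta2AR via internalization measured by FAP dye flow cytometry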); details: Am2.2-beta2AR cells, FAP surface receptor flow cytometry; at 10 µM; stronger effect = higher value
# Sequence of Beta-2 adrenergic receptor (Homo sapiens) (P07550 whole entry, looked up): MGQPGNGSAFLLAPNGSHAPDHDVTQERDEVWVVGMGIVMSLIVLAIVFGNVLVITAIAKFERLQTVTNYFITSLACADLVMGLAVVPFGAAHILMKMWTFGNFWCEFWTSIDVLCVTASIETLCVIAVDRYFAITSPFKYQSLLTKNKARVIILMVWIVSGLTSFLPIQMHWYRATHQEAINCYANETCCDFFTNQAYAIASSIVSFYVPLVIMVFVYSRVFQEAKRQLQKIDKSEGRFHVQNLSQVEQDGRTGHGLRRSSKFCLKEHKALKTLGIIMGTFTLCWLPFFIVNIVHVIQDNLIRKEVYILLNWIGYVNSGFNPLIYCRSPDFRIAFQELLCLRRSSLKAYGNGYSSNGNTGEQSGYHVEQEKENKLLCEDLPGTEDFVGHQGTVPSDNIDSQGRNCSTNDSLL
# [9] = target: AP-2 complex subunit beta (Homo sapiens) (UniProt P63010); assay: inhibitors of arrestin peptide binding to AP2, pilot screen, biochemical, validation set, GST-AP2 beads, flow cytometry (AID 504541;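 active = inhibition above 54%, about 3 SD of non-fluorescent compounds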;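 note: AP2 carries R879A mutation and is captured from E. coli lysate; bead-bound FITC arrestin peptide fluorescence measuring arrestin peptide binding to AP2; 0% = DMSO wells and 100% = excess unlabeled arrestin peptide control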); details: FITC arrestin peptide, at 10 µM, stronger effect = higher value
# Sequence of AP-2 complex subunit beta (Homo sapiens) (P63010 whole entry, looked up, one chain of several): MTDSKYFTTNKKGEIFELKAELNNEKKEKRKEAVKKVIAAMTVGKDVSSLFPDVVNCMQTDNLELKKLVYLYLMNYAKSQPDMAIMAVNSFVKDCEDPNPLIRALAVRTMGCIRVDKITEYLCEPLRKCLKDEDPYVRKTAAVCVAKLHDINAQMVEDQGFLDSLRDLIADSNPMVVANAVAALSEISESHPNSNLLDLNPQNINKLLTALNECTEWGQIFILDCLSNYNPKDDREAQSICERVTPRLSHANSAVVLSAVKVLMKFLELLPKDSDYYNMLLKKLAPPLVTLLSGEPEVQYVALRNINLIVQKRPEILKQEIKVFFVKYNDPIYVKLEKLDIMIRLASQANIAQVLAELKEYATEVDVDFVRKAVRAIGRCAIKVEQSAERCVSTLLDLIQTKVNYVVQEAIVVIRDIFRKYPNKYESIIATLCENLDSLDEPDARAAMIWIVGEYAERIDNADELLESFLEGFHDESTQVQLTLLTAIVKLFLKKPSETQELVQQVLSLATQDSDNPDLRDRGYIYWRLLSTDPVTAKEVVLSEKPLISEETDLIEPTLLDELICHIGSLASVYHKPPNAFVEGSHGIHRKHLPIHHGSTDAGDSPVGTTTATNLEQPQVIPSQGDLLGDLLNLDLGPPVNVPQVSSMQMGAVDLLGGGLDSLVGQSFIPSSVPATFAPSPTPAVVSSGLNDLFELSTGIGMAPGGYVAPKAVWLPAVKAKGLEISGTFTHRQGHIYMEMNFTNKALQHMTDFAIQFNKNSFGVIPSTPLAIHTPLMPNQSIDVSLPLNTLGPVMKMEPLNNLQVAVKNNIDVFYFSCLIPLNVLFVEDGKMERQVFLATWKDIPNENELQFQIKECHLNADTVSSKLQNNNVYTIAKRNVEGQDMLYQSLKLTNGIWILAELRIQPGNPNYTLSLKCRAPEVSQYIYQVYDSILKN
# [10] = yeast V-ATPase proton transport modulators, S. cerevisiae, pHLuorin, HTS validation (AID 504600; in the data active = response above about 15%;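 note: plate controls were DMSO for no effect and reference compound for full effect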); details: S. cerevisiae pHLuorin cytosolic pH, at 10 µM, stronger effect = higher value
# [11] = tested on: anti-desmoglein-3 scFv antibody binding to human DSG3; assay: inhibitors of anti-DSG3 scFv binding to DSG3, pilot screen, biochemical, validation compound set, bead-based, flow cytometry (AID 588368;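 active = binding below the plate cutoff, the plate median minus 3 SD, with a reading above zero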;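 note: signal is the median channel fluorescence of bead-bound GFP antibody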); details: Protein G beads, DSG3-Fc, scFv-GFP binding, at 10 µM, stronger effect = lower value
# [12] = tested on: Botulinum neurotoxin type F light chain protease (Clostridium botulinum); assay: Botulinum neurotoxin type F light chain protease inhibition, multiplex microsphere flow cytometry, validation set (AID 588459); details: multiplex microsphere protease substrate cleavage assay, at 10 µM, stronger effect = higher value
# [13] = target: Botulinum neurotoxin type A (Clostridium botulinum) (UniProt P0DPI0); assay: BoNT/A light chain protease inhibitors, biochemical, multiplex microsphere flow cytometry, validation set (AID 588460); details: at 10 µM, stronger effect = higher value
# Sequence of Botulinum neurotoxin type A (Clostridium botulinum) (P0DPI0 whole entry, looked up): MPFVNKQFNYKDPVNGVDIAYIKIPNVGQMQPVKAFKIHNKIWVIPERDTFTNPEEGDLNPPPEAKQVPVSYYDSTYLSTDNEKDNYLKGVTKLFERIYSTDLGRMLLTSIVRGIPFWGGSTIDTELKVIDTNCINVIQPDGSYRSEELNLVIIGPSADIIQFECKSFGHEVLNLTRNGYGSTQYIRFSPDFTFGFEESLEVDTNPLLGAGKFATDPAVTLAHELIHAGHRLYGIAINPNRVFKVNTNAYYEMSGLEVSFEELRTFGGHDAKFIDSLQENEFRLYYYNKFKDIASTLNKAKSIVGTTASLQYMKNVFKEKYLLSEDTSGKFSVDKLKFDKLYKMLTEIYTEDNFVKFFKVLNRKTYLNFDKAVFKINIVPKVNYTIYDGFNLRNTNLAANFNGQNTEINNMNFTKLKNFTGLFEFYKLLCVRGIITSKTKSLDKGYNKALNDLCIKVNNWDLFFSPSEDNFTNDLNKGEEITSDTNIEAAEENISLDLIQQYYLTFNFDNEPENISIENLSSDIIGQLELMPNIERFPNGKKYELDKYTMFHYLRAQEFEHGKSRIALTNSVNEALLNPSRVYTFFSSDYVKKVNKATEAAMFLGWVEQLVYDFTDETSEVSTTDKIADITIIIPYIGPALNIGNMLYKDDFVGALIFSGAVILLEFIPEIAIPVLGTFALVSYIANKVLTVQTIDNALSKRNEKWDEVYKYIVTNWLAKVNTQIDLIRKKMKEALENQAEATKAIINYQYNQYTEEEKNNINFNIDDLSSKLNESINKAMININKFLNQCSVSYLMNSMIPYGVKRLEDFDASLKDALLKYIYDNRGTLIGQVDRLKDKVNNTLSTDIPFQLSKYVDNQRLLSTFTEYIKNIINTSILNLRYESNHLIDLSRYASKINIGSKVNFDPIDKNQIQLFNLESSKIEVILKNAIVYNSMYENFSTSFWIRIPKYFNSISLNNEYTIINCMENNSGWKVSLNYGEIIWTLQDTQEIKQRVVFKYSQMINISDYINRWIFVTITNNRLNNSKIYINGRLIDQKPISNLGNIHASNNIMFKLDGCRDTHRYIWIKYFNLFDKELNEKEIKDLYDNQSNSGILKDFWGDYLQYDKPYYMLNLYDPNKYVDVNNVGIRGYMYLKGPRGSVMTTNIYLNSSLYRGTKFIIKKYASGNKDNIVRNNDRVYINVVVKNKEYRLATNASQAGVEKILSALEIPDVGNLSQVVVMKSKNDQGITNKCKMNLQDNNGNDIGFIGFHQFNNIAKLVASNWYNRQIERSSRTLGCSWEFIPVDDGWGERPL
# [14] = inhibitors of fungal efflux pumps CDR1, CDR2, MDR1, pilot screen, validation compound set, multiplex, phenotypic (AID 588506;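 active = efflux inhibition above 0.42, the validation set average plus 4 SD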;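 note: Nile Red retained in cells so higher fluorescence means more efflux inhibition; 0 = negative control wells and 1 = enniatin B 25 µM full block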); details: S. cerevisiae pump-expressing triplex, Nile Red efflux flow cytometry; at 10 µM; stronger effect = higher value
# [15] = target: ATP-binding cassette sub-family B member 6 (Homo sapiens) (UniProt Q9NP58); assay: ABCB6 transporter inhibitors, pilot screen, K562-ABCB6 cells, flow cytometry, validation set (AID 588550;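 active = inhibition above the screen-wide mean plus 3 SD, about 51%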;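 note: 0% = DMSO wells and 100% = benzethonium chloride 70 µM positive control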); details: K562-ABCB6 porphyrin accumulation, 1 h, at 10 µM, stronger effect = higher value
# Sequence of ATP-binding cassette sub-family B member 6 (Homo sapiens) (Q9NP58 whole entry, looked up): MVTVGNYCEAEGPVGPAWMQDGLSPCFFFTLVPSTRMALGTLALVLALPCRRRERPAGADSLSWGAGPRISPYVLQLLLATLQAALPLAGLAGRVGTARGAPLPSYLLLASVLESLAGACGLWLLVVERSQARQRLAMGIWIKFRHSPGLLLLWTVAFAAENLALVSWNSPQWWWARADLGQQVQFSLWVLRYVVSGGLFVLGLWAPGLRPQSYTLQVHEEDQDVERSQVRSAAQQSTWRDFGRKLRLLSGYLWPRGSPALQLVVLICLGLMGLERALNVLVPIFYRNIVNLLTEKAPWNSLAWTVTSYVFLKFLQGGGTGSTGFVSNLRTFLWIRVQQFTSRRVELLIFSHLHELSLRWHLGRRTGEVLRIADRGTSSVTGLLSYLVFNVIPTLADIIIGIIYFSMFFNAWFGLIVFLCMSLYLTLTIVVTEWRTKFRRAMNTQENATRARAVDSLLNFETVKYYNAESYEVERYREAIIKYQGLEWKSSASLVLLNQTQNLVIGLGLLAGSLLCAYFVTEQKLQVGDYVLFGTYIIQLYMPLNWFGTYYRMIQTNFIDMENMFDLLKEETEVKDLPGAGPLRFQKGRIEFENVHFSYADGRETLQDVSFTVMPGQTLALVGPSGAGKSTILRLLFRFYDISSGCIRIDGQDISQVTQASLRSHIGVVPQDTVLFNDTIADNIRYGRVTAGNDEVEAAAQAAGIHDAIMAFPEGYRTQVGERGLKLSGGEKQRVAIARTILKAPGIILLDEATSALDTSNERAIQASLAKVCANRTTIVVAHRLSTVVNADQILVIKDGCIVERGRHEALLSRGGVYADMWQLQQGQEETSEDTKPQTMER
# [16] = promoters of myeloid differentiation in arrested cells, primary screen, cell-based, GFP/MAC1 double positive, flow cytometry, validation set (AID 588685;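 active = differentiation response of at least 50%, scaled between solvent and reference control, from cells with both markers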;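 note: compound exposure lasts four days before antibody staining and flow analysis; 0% = DMSO wells and 100% = 5 µM fulvestrant positive control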); details: ER-HoxA9 marrow cells, stronger effect = higher value
# [17] = target: Lethal factor (Bacillus anthracis) (UniProt P15917); assay: Lethal factor protease inhibitors, Bacillus anthracis, multiplex microsphere cleavage assay, validation set (AID 588461); details: flow cytometry, at 10 µM, stronger effect = higher value
# Sequence of Lethal factor (Bacillus anthracis) (P15917 whole entry, looked up): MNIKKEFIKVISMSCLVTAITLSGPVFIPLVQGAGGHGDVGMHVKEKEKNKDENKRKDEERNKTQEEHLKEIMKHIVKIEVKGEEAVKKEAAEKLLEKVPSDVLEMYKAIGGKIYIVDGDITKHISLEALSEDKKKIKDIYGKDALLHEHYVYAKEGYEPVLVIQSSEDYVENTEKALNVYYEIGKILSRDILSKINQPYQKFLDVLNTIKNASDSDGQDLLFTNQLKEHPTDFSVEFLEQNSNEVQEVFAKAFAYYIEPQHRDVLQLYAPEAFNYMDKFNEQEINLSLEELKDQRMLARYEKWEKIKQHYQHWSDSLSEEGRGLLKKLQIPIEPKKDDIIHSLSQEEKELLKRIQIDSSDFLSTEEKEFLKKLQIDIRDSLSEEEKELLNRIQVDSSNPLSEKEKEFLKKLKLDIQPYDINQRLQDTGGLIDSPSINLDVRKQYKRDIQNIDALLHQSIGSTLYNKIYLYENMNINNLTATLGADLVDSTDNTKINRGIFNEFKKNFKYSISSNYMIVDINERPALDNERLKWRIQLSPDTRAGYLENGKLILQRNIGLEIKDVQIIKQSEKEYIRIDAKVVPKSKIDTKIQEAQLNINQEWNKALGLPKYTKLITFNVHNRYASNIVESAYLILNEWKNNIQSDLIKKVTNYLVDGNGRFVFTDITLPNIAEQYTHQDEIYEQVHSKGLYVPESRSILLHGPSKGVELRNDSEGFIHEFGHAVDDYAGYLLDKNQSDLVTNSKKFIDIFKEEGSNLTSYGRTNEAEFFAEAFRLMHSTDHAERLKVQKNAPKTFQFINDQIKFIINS
SMILES,percent of DMSO control GFP [1],percent response of DMSO control [2],GFP response vs DMSO [3],double positive events [4],vesicle binding response [4],inhibition [5],superoxide response (% of plate) [6],aptamer binding inhibition [7],response [8],inhibition [9],response [10],binding (% of control) [11],inhibition [12],inhibition [13],efflux inhibition (fraction of control) [14],inhibition [15],differentiation response [16],inhibition [17]
Cc1cc(Cl)ccc1OC(C)C(=O)O (stereo not drawn),97.9% (inactive),111% (inactive),74.8% (inactive),58.2%,208% (inactive),-6.15% (inactive),135% (inactive),-5% (inactive),-8.83% (inactive),0.4% (inactive),3.15% (inactive),105% (inactive),3.9% (inactive),0.5% (inactive),0.37 (inactive),9% (inactive),7.37% (inactive),
C[N+]1(C)[C@@H]2CC(OC(=O)[C@H](CO)c3ccccc3)C[C@H]1[C@@H]1O[C@@H]12 (stereo partly drawn),97.8% (inactive) and 102% (inactive),99.7% (inactive) and 92% (inactive),94.8% (inactive) and 112% (inactive),62.3% and 61.3%,109% (inactive) and 5740% (inactive),12.3% (inactive) and -9.98% (inactive),103% (inactive) and 114% (inactive),-1% (inactive) and 1% (inactive),4.9% (inactive) and -6.87% (inactive),5.6% (inactive) and -2.35% (inactive),3.4% (inactive) and -1.88% (inactive),99.6% (inactive) and 101% (inactive),-3.5% (inactive) and 1.5% (inactive),-1.8% (inactive) and 0.7% (inactive),,-8% (inactive) and 5% (inactive),-6.03% (inactive) and -15.2% (inactive),-5.6% (inactive) and 13.1% (inactive)
O=C(CCCN1CCC2(CC1)C(=O)NCN2c1ccccc1)c1ccc(F)cc1,98.9% (inactive),102% (inactive),110% (inactive),62.6%,187% (inactive),8.25% (inactive),85.3% (inactive),-1% (inactive),-35.8% (inactive),-9.7% (inactive),1.45% (inactive),103% (inactive),,,0.12 (inactive),-1% (inactive),3.88% (inactive),0.5% (inactive)
CC[C@@H](CO)NC(=O)[C@@H]1C=C2c3cccc4c3c(cn4C)C[C@H]2N(C)C1,103% (inactive),99.8% (inactive),90.3% (inactive),59.1%,158% (inactive),8.15% (inactive),108% (inactive),2% (inactive),,0.36% (inactive),-0.46% (inactive),104% (inactive),,,0.56 (active),7% (inactive),1.41% (inactive),-6.6% (inactive)
CC(C)C[C@H](NC(=O)[C@@H]1CCCN1C(=O)[C@@H](N)Cc1ccc(O)cc1)C(=O)NCC(N)=O (H-YPLG-NH2),108% (inactive),110% (inactive),89.3% (inactive),63.1%,186% (inactive),0.69% (inactive),95.5% (inactive),1% (inactive),,2.65% (inactive),-0.2% (inactive),101% (inactive),-4.4% (inactive),-0.2% (inactive),-0.09 (inactive),7% (inactive),-9.89% (inactive),1% (inactive)
CCNC(=S)N(C)CCc1cc2c(c(OC)c1C=C1C(=O)N(C)C(=O)N(C)C1=O)OCO2,98.1% (inactive),91% (inactive),96.4% (inactive),62.5%,168% (inactive),15.6% (inactive),89.1% (inactive),4% (inactive),,27.6% (inactive),-7.44% (inactive),100% (inactive),1.8% (inactive),1.4% (inactive),-0.16 (inactive),-16% (inactive),6.26% (inactive),1.3% (inactive)
CCN(CC)C(=O)N[C@H]1C[C@@H]2c3cccc4[nH]cc(c34)C[C@H]2N(C)C1,101% (inactive),101% (inactive),94% (inactive),62.5%,197% (inactive),-11.9% (inactive),,-2% (inactive),-25% (inactive),28.7% (inactive),-1.97% (inactive),101% (inactive),-2.6% (inactive),-1.3% (inactive),0.36 (inactive),-252% (inactive),21.8% (inactive),-36% (inactive)
Cc1cc(Cl)ccc1OCC(=O)O,96.8% (inactive),109% (inactive),105% (inactive),60.3%,188% (inactive),7.22% (inactive),108% (inactive),-4% (inactive),,-8.4% (inactive),-14.2% (inactive),111% (inactive),-6.1% (inactive),-0.1% (inactive),-0.35 (inactive),10% (inactive),-24.4% (inactive),2.4% (inactive)
